The whole screen tested about 16,000 compounds, of which about 5,800 (36%) were called active. Not shown: some 23% with an inconclusive outcome. The call rests on the fitted dose curve; in most records, active means well fitted curve in the direction sought with a large enough effect; inconclusive means small, poorly fitted or top-dose-only effect, or effect the other way; inactive means no such curve, though single readings can be large or run the other way. Some of the results follow. Numbered stars: 1 amine (or outer) side, 2 acyl side, 3 side chain; on linkers, the order of the positions; unused ones are H or OH. Bridge positions count the residues as written; N and C are the ends. Square brackets hold non-standard residues; d marks the D form. Peptide text beside a SMILES is read from it. I, II: the chains in the order shown. Actinocin(9to1) = Cc1c2oc3c(C)ccc(C(=O)[*:1])c3nc-2c(C(=O)[*:2])c(N)c1=O; aThr = C[C@H](O)[C@H](N)C(=O)O; NMeV = CN[C@H](C(=O)O)C(C)C; Sar = CNCC(=O)O
On the % scale 0 is the no-effect control and ±100 the full control effect.

The assay deals with Cytochrome P450 2C19 (Homo sapiens) (UniProt P33261). The assay is described as follows: Cytochrome panel assay with activity outcomes. Particulars: recombinant CYP, pro-luciferin dealkylation, luminescence, p450-cyp2c19; series mostly up to 57.1 µM; activity, negative = inhibition: at the top concentration.
Cytochrome P450 2C19 (Homo sapiens), sequence (P33261 whole entry, looked up): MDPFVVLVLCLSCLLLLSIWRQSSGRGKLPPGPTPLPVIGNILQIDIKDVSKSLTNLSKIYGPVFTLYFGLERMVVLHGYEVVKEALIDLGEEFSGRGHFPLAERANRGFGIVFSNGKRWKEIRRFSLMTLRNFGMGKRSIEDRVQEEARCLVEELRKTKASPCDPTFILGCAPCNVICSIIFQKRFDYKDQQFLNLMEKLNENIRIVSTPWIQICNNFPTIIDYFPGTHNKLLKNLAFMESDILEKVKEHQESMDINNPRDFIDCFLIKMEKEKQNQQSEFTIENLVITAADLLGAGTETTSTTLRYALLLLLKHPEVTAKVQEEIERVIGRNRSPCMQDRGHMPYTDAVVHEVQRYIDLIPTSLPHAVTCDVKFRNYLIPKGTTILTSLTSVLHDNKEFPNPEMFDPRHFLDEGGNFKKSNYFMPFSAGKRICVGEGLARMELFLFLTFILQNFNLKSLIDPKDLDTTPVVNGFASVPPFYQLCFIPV
For `Cc1noc(C)c1C(=O)N1CCC[C@@]2(CCN(Cc3ccccc3)C2)C1`, the “activity, negative = inhibition” value was -4.3% (inactive).

In the case of `CCOC(=O)c1sc(NS(=O)(=O)c2ccccc2)nc1C`, the “activity, negative = inhibition” value was -24.1% (inactive).

`O=C(O)CONC(=O)c1cc(OCC(F)(F)F)ccc1OCC(F)(F)F`: the “activity, negative = inhibition” value was 14.7% (inactive).

For `CCc1ccc(CSc2nccn2-c2ccccc2)cc1`, the AC50 was 1.58 µM (active).

As to `O=C(COc1ccccc1-c1ccccc1)N/N=C/c1cccc2ccccc12`, the AC50 was 2.24 µM (active).

In the case of `O=C(C[C@@H]1C=Cc2ccccc2N1C(=O)c1ccccc1)c1ccccc1`, the AC50 is 0.501 µM (active).

For the compound `COc1cc(Cl)c(CC(=O)c2c[nH]c3ccccc23)cc1OC`, the AC50 was 1 µM (active).

Turning to `CCOc1ccc(/C=C/C2=Cc3c(sc(NC(=O)CSc4n[nH]c(N)n4)c3C#N)C(C)(C)C2)cc1`, the AC50 was 10 µM (active).

For the compound `Cn1c(=O)c2c(ncn2CN2CCN(Cn3cnc4c3c(=O)n(C)c(=O)n4C)CC2)n(C)c1=O`, the activity, negative = inhibition was -11.6% [at 11.4 µM] (inactive).

In the case of `CCN1CCCCC(=N/O)/C(=N/O)CCCC1`, the activity, negative = inhibition was 10.8% [at 11.4 µM] (inactive).

`O=C(c1ccc(Cl)c(Cl)c1)c1cc(-c2ccccn2)c(N2CCOCC2)s1`: the AC50 was 7.94 µM (active).

As to `C=CCn1c(SCC(=O)N2CC(=O)Nc3ccccc32)nc2scc(-c3ccccc3)c2c1=O`, the AC50 was 7.94 µM (active).

As for `C#CCCCO/N=C1/C[C@@H](O)[C@@H](O)[C@@H]2[C@@H]3C(=O)N(C4CCCCC4)C(=O)[C@H]3CC[C@H]12`, the activity, negative = inhibition is 4.77% [at 11.4 µM] (inactive).

For `COc1ccc(Br)cc1/C=C/C(=O)Nc1c(C)cccc1C`, the AC50 is 4.47 µM (active).

Take `Cc1ccc2nc(SCC(=O)c3ccc4c(c3)OCO4)[nH]c2c1`: the AC50 is 2.82 µM (active).

As to `CO/N=C/c1ccc(N2CCN(C(=O)c3ccc(Cl)cc3Cl)CC2)c([N+](=O)[O-])c1`, the AC50 is 5.01 µM (active).

`C=CCn1c(NCc2ccccc2)nc2ccccc21`: the AC50 is 3.16 µM (active).

`CCCCCOc1ccc(C(=O)NCC2(c3ccccc3)CCOCC2)cc1`: the AC50 was 7.94 µM (active).

As to `CCCCCCC(C)n1cc(C(C)=O)c(=O)[nH]c1=O` (stereo unspecified), the AC50 is 15.8 µM (active).

With `CN(C)c1ncc2nc(-c3ccc(F)cc3)c(=O)n(C[C@H]3CCCO3)c2n1`, the “activity, negative = inhibition” value is -21.9% (inactive).

Consider `C#CCSc1nnc(-c2sc3ccccc3c2Cl)o1`, for which the “activity, negative = inhibition” value is -28.6% (inactive).

Turning to `Cn1c(=O)c2[nH]c(CCC(=O)O)nc2n(C)c1=O`, the “activity, negative = inhibition” value was 12% [at 11.4 µM] (inactive).

Consider `COc1ccc(C(C(=O)NCc2ccccc2)N(Cc2cccs2)C(=O)c2cnccn2)cc1` (stereo unspecified), for which the AC50 is 7.08 µM (active).

Take `Cn1c(=O)c(-c2cccc(C#N)c2)nc2cnc(Oc3ccccc3)nc21`: the “activity, negative = inhibition” value was 25.2% (inactive).

Take `Cc1c2oc3c(C)ccc(C(=O)N[C@@H]4C(=O)N[C@@H](C(C)C)C(=O)N5CCC[C@@H]5C(=O)N(C)CC(=O)N(C)[C@@H](C(C)C)C(=O)O[C@H]4C)c3nc-2c(C(=O)N[C@@H]2C(=O)N[C@@H](C(C)C)C(=O)N3CCC[C@@H]3C(=O)N(C)CC(=O)N(C)[C@@H](C(C)C)C(=O)O[C@H]2C)c(N)c1=O` (I: [aThr]V[dP][Sar][NMeV] / II: [aThr]V[dP][Sar][NMeV]; ester I:1-I:C, II:1-II:C; linker I:N-II:N via Actinocin(9to1)): the “activity, negative = inhibition” value is -4.79% (inactive).

For the compound `Cc1cc(NC(=O)c2ccc(S(=O)(=O)Nc3ccccc3)cc2)no1`, the AC50 was 5.01 µM (active).

For `COc1ccc(CC(=O)NCCN2CCCC2)cc1`, the “activity, negative = inhibition” value is -46.4% (inactive).

For the compound `COc1ccccc1OCC(=O)NNC(=O)c1cnccn1`, the “activity, negative = inhibition” value is -6.18% (inactive).

Regarding `COc1ccc(C(=O)Nc2ccc(OCC(F)(F)C(F)F)c(C(F)(F)F)c2)cc1OC`, the AC50 was 14.1 µM (active).

On to `O=C(Cn1cnc([N+](=O)[O-])c1)NCc1ccc(F)cc1`, for which the “activity, negative = inhibition” value is -0.808% (inactive).

Regarding `O=C(CCNC(=O)Cn1cnc2ccccc2c1=O)NCC1COc2ccccc2O1` (stereo unspecified), the AC50 was 28.2 µM (active).

As to `COC(=O)N1CCC2(CCCN(Cc3ccccc3)C2)CC1`, the “activity, negative = inhibition” value was 2.29% (inactive).

Consider `COc1ccc(-n2c(=O)c(CCc3ccccc3)nc3cnc(N4CCN(C)CC4)nc32)cc1`, for which the “activity, negative = inhibition” value was -34.8% (inactive).

As for `c1ccc(-c2nnc(SCCC3OCCCO3)o2)cc1`, the AC50 is 5.01 µM (active).

`CCN1C(=O)C=CC1=O`: the “activity, negative = inhibition” value is -21.9% (inactive).

Turning to `CC1=CC(=O)CC(C)(C)[C@]1(O)/C=C\C(C)=C\C(=O)O`, the activity, negative = inhibition is -25.7% [at 11.4 µM] (inactive).

On to `NCCCCCCNS(=O)(=O)c1cccc2ccccc12`, for which the AC50 is 1 µM (active).

As for `O=C(O)[C@H](CCc1ccccc1)N1C(=O)c2ccccc2C1=O`, the “activity, negative = inhibition” value was -17.1% [at 11.4 µM] (inactive).

Take `Cc1ccc(S(=O)(=O)NC(=O)Nc2ncn[nH]2)cc1`: the activity, negative = inhibition is 37.1% [at 11.4 µM] (inactive).

For the compound `CN(C)Cc1ccccc1-c1ccc2ncnc(NC3CCNCC3)c2c1`, the “activity, negative = inhibition” value was 0.549% (inactive).

`O=c1cnc2cnc(Oc3cccc(Cl)c3)nc2n1C1CC1`: the AC50 is 15.8 µM (active).

For `COc1ccc(-n2c(=O)c(-c3cccs3)nc3cnc(N4CCOCC4)nc32)cc1`, the “activity, negative = inhibition” value was -30% (inactive).

For the compound `CCOC(=O)C1=C(C)C(c2ccccc2OC)NC(=S)N1` (stereo unspecified), the AC50 is 5.62 µM (active).

For the compound `COc1ccc2[nH]cc(CCNc3ncnc4ccc(-c5c(C)noc5C)cc34)c2c1`, the half-maximal activity concentration (AC50) was 3.98 µM (active).

Turning to `CCN(CC(=O)Nc1ccc([N+](=O)[O-])cc1OC)c1ccccc1`, the AC50 is 5.62 µM (active).

As for `O=C1C2Sc3[nH]c(=O)sc3C(c3ccccc3)C2C(=O)N1c1ccc(Cl)cc1` (stereo unspecified), the AC50 was 2.82 µM (active).

For `O=C(Nc1cccc(OC(=O)c2cccnc2)c1)c1cccnc1`, the “activity, negative = inhibition” value was -17.1% (inactive).

Turning to `CCOC(=O)N1CCN(C(=O)c2ccc3c(=O)n(-c4ccc(OC)cc4)c(=S)[nH]c3c2)CC1`, the “activity, negative = inhibition” value is -5.12% (inactive).

As to `CC(/C=N/NC(=O)c1cccc([N+](=O)[O-])c1)=C\c1ccccc1`, the “activity, negative = inhibition” value was -12% (inactive).

As to `COc1ccc(NC(=O)CN(C)S(=O)(=O)c2ccc(Cl)cc2)c([N+](=O)[O-])c1`, the AC50 was 8.91 µM (active).

For the compound `N[C@H](C(=O)O)c1nn[nH]n1`, the “activity, negative = inhibition” value was 29.8% (inactive).

As for `COc1ccc(CNC(=O)/C=C/c2ccc(OCCCF)cc2)cc1`, the “activity, negative = inhibition” value is -15.5% (inactive).

Turning to `Cc1noc(C)c1-c1ccc2ncnc(NCc3cccnc3)c2c1`, the AC50 is 0.02 µM (active).

In the case of `CC(=O)NNc1cccc(Cl)n1`, the “activity, negative = inhibition” value was 11.9% (inactive).

For `CN(C)CCC=C1c2ccccc2CCc2ccccc21`, the “activity, negative = inhibition” value is -32.5% (inactive).

Regarding `c1ccc(Nc2ncncc2-c2ccc3c(c2)OCO3)cc1`, the AC50 is 0.251 µM (active).

The AC50 is the midpoint of the concentration-response curve, whichever way the signal moves.

Values taken from PubChem BioAssay AID1851 (National Center for Advancing Translational Sciences (NCATS), 2009).
